# Measured values: PubChem BioAssay (NCATS)
# A number with no mark means an inactive call. Inconclusive results are not listed. Active and inactive are the calls of the source. Unless noted, calls come from the whole dose curve; as a rule, active = well fitted curve in either direction with a large enough effect (not every such curve was filed as active); inconclusive = small, poorly fitted or top-dose-only effect, or another doubt; inactive = flat fitted curve, though single readings scatter.
# Assays:
# [1] = target: Lysosomal acid glucosylceramidase (Homo sapiens) (UniProt P04062); experiment: Glucocerebrosidase-p2 (AID 348; in the data active = potency below about 10 µM; note: potency is the fitted concentration of half-maximal effect); conditions: purified GBA, blue fluorogenic substrate, 40 min
# Summary of the method: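 Normal human glucocerebrosidase (0.2 nM) with blue fluorogenic substrate (80 uM final) in citrate/phosphate pH 5.9 with 10mM sodium taurocholate, 0.01% tween-20; 40 min RT, NaOH/glycine stop; fluorescence Ex 365/Em 440; AC50 from a titration from 0.6 nM upwards.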
# [2] = AP1 Signaling Pathway (AID 357); conditions: ME-180 AP-1-bla reporter, EGF-induced, beta-lactamase ratio, 5 h; at 7.69 µM (top of the series) unless noted;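 note: ME-180 reporter cells stimulated with EGF at its EC50 level; % is set by controls: 0 for no effect and ±100 for the full control effect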
# Summary of the method: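 Beta-lactamase reporter under AP-1 response element, ME-180 background. Stimulus: EC50 EGF. Compound exposure 5 h, 37 °C. Detection: CCF4, 2.5 h RT, 460/530 nm. Values: AC50 from titration.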
# [3] = target: Cytochrome P450 1A2 (Homo sapiens) (UniProt P05177); experiment: p450-cyp1a2 (AID 410; calls by dose curve; note: potency is the fitted concentration of half-maximal effect;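 for activity change, negative = inhibition: -100% = full effect of reference inhibitor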); conditions: recombinant CYP1A2, luciferin-ME demethylation, luminescence; series mostly up to 11.4 µM
# Summary of the method: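 Luminescent demethylation readout: Luciferin-ME (100uM, equal to Km) turned over by 20nM CYP1A2 for 60 min at room temperature after NADPH regeneration addition, following 10 min compound preincubation. Normalization used 57 uM furafylline as full inhibition.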
# [4] = NFAT Signaling Pathway (AID 444); conditions: Jurkat NFAT-bla M1, carbachol, beta-lactamase ratio, 5 h; at 7.69 µM (top of the series) unless noted;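 note: carbachol stimulus at about its EC50 of 1 µM final; % is set by controls: 0 for no effect and ±100 for the full control effect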
# Summary of the method: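 Read-out: CCF4 FRET ratio (460 nm/530 nm) after 1 h RT dye loading, used for %activity and AC50 from titration series. Cells: Jurkat NFAT-β-lactamase/M1 line, treated with compound plus 1 uM carbachol for 5 h, 37 °C.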
# [5] = Stat Signaling Pathway (AID 446); conditions: ME-180 (cervical carcinoma) SIE beta-lactamase reporter, IL-6 stimulated, 5 h; at 7.69 µM (top of the series) unless noted;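 note: ME-180 cervical cancer cells given 40 pM IL-6 alongside compound; SIE-controlled beta-lactamase reporter measured as 460/530 nm FRET emission ratio; % is set by controls: 0 for no effect and ±100 for the full control effect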
# Summary of the method: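 Emission at 460 and 530 nm (excitation 405 nm) reports SIE-controlled beta-lactamase in ME-180 cells. Cells received compound with 40 pM IL-6 for 5 hrs at 37 C; data scaled between 300 pM IL-6 and 125 nM JAK-inhibitor controls.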
# [6] = target: Glucocorticoid receptor (Homo sapiens) (UniProt P04150); experiment: GR-GFP Redistribution (AID 450;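 active = compounds whose dose series gives a full or clear partial fitted curve of increased nuclear translocation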; note: potency is the fitted concentration of half-maximal effect); conditions: U2OS GR-GFP nuclear translocation, laser cytometry, 2 h
# [7] = target: Glucocorticoid receptor (Homo sapiens) (UniProt P04150); experiment: GR-EFC Redistribution (AID 451; calls by dose curve; note: potency is the fitted concentration of half-maximal effect); conditions: CHO-K1 GR-EFC translocation, beta-gal luminescence, 2 h
# Summary of the method: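 Translocation of GR-ED fusion to nuclear EA restores b-gal, read by luminescence after 1 h room-temperature detection. Engineered CHO-K1 biosensor cells, 1,000/well, exposed 2 h at 37 C to titrations up to 46 uM final.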
# [8] = target: Mitogen-activated protein kinase 10 (Mus musculus) (UniProt Q61831); experiment: JNK3 AlphaScreen Assay (AID 530); conditions: JNK3 lysate, c-Jun phosphorylation; series mostly up to 11.4 µM;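 note: kinase came from lysate of stimulated human HepG2 cells; signal reports phosphorylation of biotinylated GST-cJun 1-79 at Ser73 with 10 µM ATP; % is set by controls: 0 for no effect and ±100 for the full control effect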
# Summary of the method: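 qHTS titrations with 15 min compound pre-incubation before adding ATP (10 uM final). Read-out: AlphaScreen of Ser73-phosphorylated biotin-GST-cJun using HepG2 lysate JNK3 activated by IL-1β and TNFα.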
# [9] = target: 3',5'-cyclic-AMP phosphodiesterase 4B (Homo sapiens) (UniProt Q07343); experiment: qHTS Assay for Inhibitors of PDE-IV (AID 607; active = well fitted activation curve with a large enough effect in the main read-out, with a control signal flat, not every such curve was filed as active; note: % of control where 0% means no effect); conditions: HEK293 ACTOne CNG channel cells, membrane potential fluorescence; series mostly up to 22.9 µM
# Summary of the method: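 The readout is membrane depolarisation from a cAMP-sensing CNG channel, detected with a potential dye at ex 535/em 590. Cells were HEK293-derived (endogenous PDE-IV) at 1000 cells/well, titrated up to 22.9 uM final.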
# Chain of 3',5'-cyclic-AMP phosphodiesterase 4B (Homo sapiens) (Q07343 whole entry, looked up): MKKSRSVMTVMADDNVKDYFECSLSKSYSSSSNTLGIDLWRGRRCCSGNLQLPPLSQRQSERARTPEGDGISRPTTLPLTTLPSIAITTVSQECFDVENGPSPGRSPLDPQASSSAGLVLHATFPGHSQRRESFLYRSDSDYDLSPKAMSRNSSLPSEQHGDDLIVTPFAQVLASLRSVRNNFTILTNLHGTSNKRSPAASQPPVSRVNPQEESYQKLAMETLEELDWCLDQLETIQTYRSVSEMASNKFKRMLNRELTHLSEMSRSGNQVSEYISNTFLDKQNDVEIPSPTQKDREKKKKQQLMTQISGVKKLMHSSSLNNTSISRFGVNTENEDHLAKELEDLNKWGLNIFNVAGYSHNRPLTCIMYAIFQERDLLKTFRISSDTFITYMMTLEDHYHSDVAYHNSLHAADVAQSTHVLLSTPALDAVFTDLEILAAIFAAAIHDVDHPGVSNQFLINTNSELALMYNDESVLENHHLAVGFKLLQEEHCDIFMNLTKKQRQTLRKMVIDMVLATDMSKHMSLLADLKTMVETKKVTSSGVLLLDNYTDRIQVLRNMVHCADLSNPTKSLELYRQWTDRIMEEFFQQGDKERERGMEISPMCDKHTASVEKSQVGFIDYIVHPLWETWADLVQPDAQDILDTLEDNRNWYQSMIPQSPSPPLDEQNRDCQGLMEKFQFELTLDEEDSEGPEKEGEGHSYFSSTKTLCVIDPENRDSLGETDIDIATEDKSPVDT
# Chain of Glucocorticoid receptor (Homo sapiens) (P04150 whole entry, looked up, the tested form may be a part): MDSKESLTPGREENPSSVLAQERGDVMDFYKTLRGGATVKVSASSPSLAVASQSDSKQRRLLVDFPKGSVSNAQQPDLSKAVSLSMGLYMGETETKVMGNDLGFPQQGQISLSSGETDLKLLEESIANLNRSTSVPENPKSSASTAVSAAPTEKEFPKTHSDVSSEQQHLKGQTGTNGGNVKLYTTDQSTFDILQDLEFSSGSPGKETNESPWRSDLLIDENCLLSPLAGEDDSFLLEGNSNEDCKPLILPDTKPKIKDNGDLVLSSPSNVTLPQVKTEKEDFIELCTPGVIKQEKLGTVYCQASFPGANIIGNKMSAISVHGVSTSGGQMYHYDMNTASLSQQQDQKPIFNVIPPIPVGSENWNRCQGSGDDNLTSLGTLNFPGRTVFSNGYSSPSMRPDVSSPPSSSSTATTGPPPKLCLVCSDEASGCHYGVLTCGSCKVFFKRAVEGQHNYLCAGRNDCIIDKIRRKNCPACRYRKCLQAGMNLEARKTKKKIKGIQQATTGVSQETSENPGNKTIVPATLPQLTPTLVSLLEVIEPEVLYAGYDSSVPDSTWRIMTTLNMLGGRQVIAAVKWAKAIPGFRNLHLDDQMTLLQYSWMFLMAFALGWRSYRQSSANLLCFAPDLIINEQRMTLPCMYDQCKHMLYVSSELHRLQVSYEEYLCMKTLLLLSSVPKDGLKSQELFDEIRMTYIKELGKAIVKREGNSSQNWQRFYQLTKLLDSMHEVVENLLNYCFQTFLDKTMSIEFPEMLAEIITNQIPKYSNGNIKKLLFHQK
# Chain of Cytochrome P450 1A2 (Homo sapiens) (P05177 whole entry, looked up): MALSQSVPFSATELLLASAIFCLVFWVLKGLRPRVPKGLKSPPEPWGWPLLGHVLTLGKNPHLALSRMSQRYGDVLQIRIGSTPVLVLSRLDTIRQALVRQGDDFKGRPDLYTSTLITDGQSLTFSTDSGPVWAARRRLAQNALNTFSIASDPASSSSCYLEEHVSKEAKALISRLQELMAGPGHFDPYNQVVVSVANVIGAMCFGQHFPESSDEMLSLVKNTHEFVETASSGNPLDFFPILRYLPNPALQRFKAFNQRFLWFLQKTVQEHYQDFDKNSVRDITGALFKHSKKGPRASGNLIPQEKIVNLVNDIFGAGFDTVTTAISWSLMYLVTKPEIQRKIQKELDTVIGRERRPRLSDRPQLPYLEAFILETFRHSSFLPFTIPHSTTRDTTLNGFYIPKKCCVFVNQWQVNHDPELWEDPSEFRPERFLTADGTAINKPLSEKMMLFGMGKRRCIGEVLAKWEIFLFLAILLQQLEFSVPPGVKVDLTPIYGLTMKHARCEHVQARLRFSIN
# Chain of Lysosomal acid glucosylceramidase (Homo sapiens) (P04062 whole entry, looked up): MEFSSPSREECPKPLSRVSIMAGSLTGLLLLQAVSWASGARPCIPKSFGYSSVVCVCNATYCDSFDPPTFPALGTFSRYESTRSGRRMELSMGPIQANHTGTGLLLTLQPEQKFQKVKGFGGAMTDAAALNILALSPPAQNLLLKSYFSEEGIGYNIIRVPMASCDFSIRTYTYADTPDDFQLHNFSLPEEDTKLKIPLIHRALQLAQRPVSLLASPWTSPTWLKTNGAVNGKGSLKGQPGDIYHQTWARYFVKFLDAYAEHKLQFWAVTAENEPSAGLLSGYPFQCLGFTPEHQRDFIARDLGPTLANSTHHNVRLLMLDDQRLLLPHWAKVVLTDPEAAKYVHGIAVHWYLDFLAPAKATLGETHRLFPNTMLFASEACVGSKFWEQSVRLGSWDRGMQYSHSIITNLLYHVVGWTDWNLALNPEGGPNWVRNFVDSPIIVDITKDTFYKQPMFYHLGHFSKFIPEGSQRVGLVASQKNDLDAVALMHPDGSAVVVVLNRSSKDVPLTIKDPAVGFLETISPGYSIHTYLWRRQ
SMILES,Potency [1] [µM],"activity change, negative = inhibition [2] [%]",Potency [3],"activity change, negative = inhibition [4] [%]","activity, negative = inhibition [5] [%]",Potency [6] [µM],Potency [7] [µM],Potency [8],Potency [9],"activity change, negative = inhibition [3]"
O=C(CSc1nc2ccccc2c2ccccc12)c1ccccc1,> 11.4,-2.08,0.251 µM (active),10.2,-4.01,> 46,> 9.22,inactive,inactive,
CN(C)Cc1cc(C(C)(C)C)ccc1-c1ccc(C(C)(C)C)cc1CN(C)C,> 11.4,4.9,,5.47,1.89,> 46,> 9.22,inactive,inactive,-17.9% [at 2.29 µM]
Oc1cc(CN2COc3ccccc32)c(O)cc1CNC1CCCCC1,> 11.4,6.94,inactive,-5.35,0.916,> 46,> 9.22,inactive,inactive,
Cn1c(=O)c2[nH]c(CCC(=O)O)nc2n(C)c1=O,> 11.4,0.0396,inactive,10.1,-0.184,> 46,> 9.22,inactive,inactive,
CCON=C1C(C)(C)C(C)(C)C(C)(C)C1(C)C,> 11.4,1.12,inactive,6.28,-3.9,> 46,> 9.22,inactive,inactive,
CC(C)CN=C(N)N=C(N)N,> 11.4,6.14,inactive,11.1,1.4,> 46,> 9.22,inactive,inactive,
C/C(=N\O)c1cccc[n+]1Cc1ccccc1,> 11.4,-1.8,inactive,-12.3,11.4,> 46,> 9.22,inactive,inactive,
O=C1CCC(c2ccccc2)(c2ccccc2)CC1,> 11.4,5.18,inactive,-2.6,1.75,> 46,> 9.22,inactive,inactive,
CC1=CC(=O)CC(C)(C)[C@]1(O)/C=C\C(C)=C\C(=O)O,> 11.4,2.59,inactive,-29.1,2.83,> 46,> 9.22,inactive,inactive,
O=C(O)[C@@H]1CCN(Cc2oc(CO)cc(=O)c2O)C1,> 11.4,6.76,10 µM (active),-8.96,16.1,> 46,> 9.22,inactive,inactive,
O=C(O)CCC(O)=C1S(=O)(=O)OCCOS1(=O)=O,> 11.4,-1.99,inactive,2.36,2.62,> 46,> 9.22,inactive,inactive,
CC1CCC(C(=O)O)([C@H](Br)C(=O)O)CC1 (stereo partly specified),> 11.4,-2.54,inactive,13.7,8,> 46,> 9.22,inactive,inactive,
CC(=NCC(=O)O)c1ccccc1,> 11.4,0.333,3.98 µM (active),13.9,1.76,> 46,> 9.22,inactive,inactive,
Nc1nc(SCC(=O)O)[nH]c(=O)c1N,> 11.4,4.37,inactive,10.6,4.74,> 46,> 9.22,inactive,inactive,
C/C(=N\NC(N)=S)c1ccc[nH]1,> 11.4,0.43,3.16 µM (active),12,-24.4,> 46,> 9.22,inactive,inactive,
CN(C)CCCn1cnc2cc(Cl)c(Cl)cc21,> 11.4,1.9,,-23.5,11.7,> 46,> 9.22,inactive,inactive,-20% [at 2.29 µM]
Oc1c(CN2CCOCC2)ccc(CN2CCOCC2)c1O,> 11.4,-1.19,,13,-3.77,> 46,> 9.22,inactive,inactive,-11.9% [at 2.29 µM]
N[C@@H](Cc1nn[nH]n1)C(=O)O,> 11.4,-0.568,inactive,-5.25,10.9,> 46,> 9.22,inactive,inactive,
Oc1ccccc1CNCc1ccccc1O,> 11.4,-4.9,inactive,-12.2,-8.46,> 46,> 9.22,inactive,inactive,
Cc1cccc2c1Oc1ccccc1[C@@H]2NC(=O)c1ccc([N+](=O)[O-])cc1,> 11.4,0.106,1 µM (active),-2.92,-4.56,> 46,> 9.22,inactive,inactive,
NS(=O)(=O)c1cc(C(=O)O)c(O)c2ccccc12,> 11.4,15.8,inactive,12.4,10.7,> 46,> 9.22,inactive,inactive,
C[N+]1(CCCC[N+]2(C)CCCCCCC2)CCCCCCC1,> 11.4,0.612,,-24.9,-6.69,> 46,> 9.22,inactive,inactive,-10.4% [at 2.29 µM]
O=C(O)c1ccc([N+]2=Cn3c(nc4ccccc43)C2)cc1,> 11.4,-0.795,5.01 µM (active),9.31,0.556,> 46,> 9.22,inactive,inactive,
O=S(=O)(O)[C@@H](c1ccccc1)[C@@H](O)c1ccccc1,> 11.4,1.17,,8.34,8.88,> 46,> 9.22,inactive,inactive,-13.9% [at 2.29 µM]
CN1CCN(CCCBr)CC1,> 11.4,5.14,inactive,10.6,-3.86,> 46,> 9.22,inactive,inactive,
[Cu].[O-]/N=C1/C(=[OH+])Nc2ccccc21.[O-]Nc1c(O)[nH]c2ccccc12,> 11.4,3.32,,13.2,5.41,> 46,> 9.22,inactive,inactive,-20.1% [at 2.29 µM]
CCSC[C@@H](N)C(=O)O,> 11.4,5.2,,-9.5,0.221,> 46,> 9.22,inactive,inactive,-1.6% [at 2.29 µM]
Nc1nc(-c2ccc3ccccc3c2)cc(-c2cc(-c3ccc4ccccc4c3)nc(N)n2)n1,> 11.4,-3.27,0.501 µM (active),9.25,6.54,> 46,> 9.22,inactive,inactive,
O=C(O)c1ccc(Cc2ccccc2C(=O)O)cc1,> 11.4,-5.89,inactive,5.4,-2.65,> 46,> 9.22,inactive,inactive,
